High-throughput results from PubChem.
Rows were chosen to be rich in hits. Some 12% of all compounds tested hit in one or more screens of this group.
BAZ2B inh – BAZ2B (human) inhibition; AlphaScreen BAZ2B-H3K14Ac peptide displacement; Potency, µM (titrated, usually from 114 µM), without a hit: top-dose activity change, negative = inhibition, actives largely listed as inhibitors; AID 504333; actives 4.4% (n = 360,000); also: % is scaled to controls: 0 for no effect and ±100 for the full control effect; nearly all actives have a fitted effect of over 60% in size
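Compounds, titrated to a top concentration of 110 uM, were incubated 30 min at room temperature with preformed BAZ2B/acetyl-K14 H3 peptide complex (50 nM each). Proximity signal was measured by AlphaScreen after 20 min with beads.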
HP1b chromo inh – blocks HP1-beta chromodomain binding to methylated histone tails | P83916 | AlphaScreen HP1-beta / biotin-H3K9me3 peptide binding | Potency, µM (doses to about 114 µM), for the others: at the highest dose activity change, negative = inhibition, hits mostly inhibitors | actives 0.56% (n = 390,000); also: nearly all actives have a fitted effect of over 70% in size
Target sequence (P83916 whole entry, looked up): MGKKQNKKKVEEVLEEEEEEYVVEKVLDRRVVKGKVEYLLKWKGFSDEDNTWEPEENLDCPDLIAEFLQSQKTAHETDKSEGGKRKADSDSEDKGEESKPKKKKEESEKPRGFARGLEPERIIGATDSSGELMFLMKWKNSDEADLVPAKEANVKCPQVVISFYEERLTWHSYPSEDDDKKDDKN
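Compound inhibition of the preformed complex between 50 nM HP1-beta and 50 nM biotinylated H3K9me3 peptide was read by AlphaScreen. Buffer was PBS pH 7.4 with 0.01% Tween-20. Incubations ran 30 min at room temperature, with 10 ug/mL donor/acceptor beads.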
Sfp PPTase inh – Sfp phosphopantetheinyl transferase inhibition; Biochemical Sfp PPTase activity, qHTS; Q9F4F7; Potency, µM, for inactives: largest response in the series, negative = inhibition, most hits filed as inhibitors; actives 3.5% (n = 310,000);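 also: the enzyme is Sfp with the accession as filed and its product quenches rhodamine fluorescence; 0% = enzyme reaction without inhibitor and -100% = no enzyme wells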
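Compounds were incubated with enzyme (final 15 nM) for 15 min at room temperature before substrate addition started the reaction. Fluorescence at 525 nm excitation, 598 nm emission was recorded immediately and after 30 minutes.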
JMJD2A Tudor – inhibitors of human JMJD2A Tudor domain; AlphaScreen JMJD2A-Tudor / H3K4me3 peptide binding; AID 504339; Potency, µM (top dose mostly 114 µM), for the others: at the top dose activity change, negative = inhibition, hits mostly inhibitors; O75164; actives 4.4% (n = 390,000); also: % is scaled to controls: 0 for no effect and ±100 for the full control effect; nearly all actives have a fitted effect of over 50% in size
PLK1 PBD block – blocks phosphopeptide binding to human PLK1 polo-box domain. P53350. Potency, µM, without a hit: max response, negative = inhibition, most hits filed as inhibitors. Plk1 PBD binding of FITC phosphopeptide, fluorescence polarization. actives 2.8% (n = 360,000); also: series mostly up to about 57 µM; % is scaled to controls: 0 for no effect and ±100 for the full control effect; nearly all actives have a fitted effect of over 65% in size
G9a block – blocks human histone lysine methyltransferase G9a | G9a H3K9 monomethylation, AlphaScreen, 2 h | actives 8.8% (n = 350,000) | Potency, µM (titrated, usually from 102 µM), without a hit: at the highest dose activity, negative = inhibition, most hits filed as inhibitors | Q96KQ7; also: % is scaled to controls: 0 for no effect and ±100 for the full control effect; nearly all actives have a fitted effect of over 75% in size
Target sequence (Q96KQ7 913-1193 limits assumed): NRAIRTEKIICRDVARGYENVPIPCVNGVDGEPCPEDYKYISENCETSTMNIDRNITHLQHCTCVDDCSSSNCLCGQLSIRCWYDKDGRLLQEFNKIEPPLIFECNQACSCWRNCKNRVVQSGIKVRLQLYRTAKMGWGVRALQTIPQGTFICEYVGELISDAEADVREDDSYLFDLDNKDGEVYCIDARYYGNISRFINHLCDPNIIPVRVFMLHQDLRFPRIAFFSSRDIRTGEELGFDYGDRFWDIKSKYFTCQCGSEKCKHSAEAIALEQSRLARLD
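Signal arises when biotinylated H3K9 peptide, once monomethylated, bridges streptavidin donor and antibody-captured acceptor beads. Enzyme at 20 nM was preincubated 15 min with test compounds; peptide 500 nM and SAM 20 uM then reacted for 2 h.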
Active calls of the source: *; ? = inconclusive; nt = not tested or not shown; [ ] = dose if it differs, or a comment. Calls follow the shape of the dose curve; as a rule, active = well fitted curve in the direction sought with a large enough effect; inconclusive = small, poorly fitted or top-dose-only effect, or another doubt; inactive = no such curve, though single readings can be large; an effect the other way counts as inactive or inconclusive. Potency is read from the fitted curve at half-maximal effect.

SMILES | BAZ2B inh | HP1b chromo inh | Sfp PPTase inh | JMJD2A Tudor | PLK1 PBD block | G9a block
CC(=O)N1CCOc2cc(S(=O)(=O)NCc3ccc(C)cc3)c(Cl)cc21 | -1.9% | 6.8% | nt | -21.4% | nt | 5.2%[59 µM]
CN(C)CCN(Cc1ccccc1)S(=O)(=O)c1ccc(-c2cc(C(F)(F)F)on2)s1 | -34.0% | 16.8% | nt | ? | nt | -5.5%[59 µM]
COc1cc(-c2noc(C)c2C(=O)NCCc2cccs2)cc(OC)c1OC | nt | 45.9% | nt | -7.2% | -2.3% | nt
CN(C)c1ccc(/C=N/Nc2nncc3ccccc23)cc1 | -3.0% | 44.8% | -2.4% | -19.9% | -4.3% | 28.2µM*
COc1ccc(S(=O)(=O)n2[nH]c(=O)c(CCO)c2C)c([N+](=O)[O-])c1 | -36.2% | 9.2% | 6.1% | -28.7% | 13.4µM* | ?
N#Cc1c(NC(=O)CSc2ccccn2)oc(-c2ccccc2)c1-c1ccccc1 | ? | 22.5% | 19.3% | -30.2% | -8.1% | -39.5%[59 µM]
CCN(Cc1cnn(C)c1)C(=O)c1cc(COc2ccc(F)cc2F)on1 | 2.8% | 41.8% | -4.1% | 1.1% | -2.5% | 6.9%[59 µM]
O=S(=O)(NCc1ccccn1)c1ccc2c(c1)OCCO2 | 7.7% | 30.8% | -5.8% | -7.4% | 5.2% | -6.1%[12.7 µM]
COCCCNc1nc2c(c(=O)[nH]c(=O)n2C)n1CC(O)COc1ccccc1C (centres undefined) | -4.3% | -4.8% | 13.7% | -29.7% | 23.8µM* | -20.3%
C/C(CC(=O)Nc1ccc(Cl)c(C(F)(F)F)c1)=N\NC(N)=S | -22.9% | 12.8% | 4.4% | -7.0% | -3.5% | ?
CCN1CCCC1Cn1cnc2c([nH]c3cccc(Cl)c32)c1=O (centres undefined) | -21.5% | 16.2% | -6.3% | -13.4% | -10.2% | 31.6µM*
Cc1cc(C)n(C(=O)CCCn2cc([N+](=O)[O-])cn2)n1 | -1.8% | 20.2% | 3.7% | -6.8% | -10.4% | 24.5%
Cc1ccc(OCc2n[nH]c(=S)n2-c2ccc(Br)cc2)cc1 | -33.2% | 2.2% | 15.8% | -35.0% | -17.0% | 2.4%[0.501 µM]
COc1ccccc1C(=O)Nc1ccccc1SCc1cc(=O)c2ccccc2[nH]1 | 2.5% | 32.9%[57 µM] | nt | -2.9% | nt | -20.9%[59 µM]
CCOc1ccc(Nc2nc(N)c(C(=O)c3ccccc3Cl)s2)cc1 | ? | ? | nt | 44.7µM* | nt | -33.0%[59 µM]
CN(C)CCCN(C(=O)c1ccc(Cl)s1)c1nc2cc3c(cc2s1)OCO3 | ? | 13.2% | -0.6% | -19.9% | 0.0% | ?
COc1ccc(NC(=O)/C=C/c2ccc(Br)o2)cn1 | ? | ? | 25.1µM* | ? | ? | ?
CCOc1cc(C(=S)N2CCOCC2)cc(Br)c1OS(=O)(=O)c1ccccc1 | -32.4% | 1.1% | 79.4µM* | -16.2% | ? | 28.2µM*
O=C(O)CSc1ccnc2cc(Cl)ccc12 | -3.9% | 19.0% | 56.2µM* | -11.4% | 1.6% | 56.2µM*
Cc1nc(-c2coc3cc(O)c(C)cc3c2=O)cs1 | 10.2% | 29.1% | 2.9% | -2.5% | -2.1% | 52.6%[12.7 µM]
CCc1ccc(C(C)NC(=O)c2ncn[nH]2)cc1 (centres undefined) | 50.1µM* | 56.9% | -1.2% | -18.8%[57.1 µM] | -18.7% | -7.6%[59 µM]
Cc1cc(C(=O)O)ccc1-n1c(C)cc(C=C2C(=O)c3ccccc3C2=O)c1C | -34.6% | -15.5% | -20.5% | ? | ? | 28.2µM*
COc1ccccc1Cn1c(=O)c2ccccc2n2c(SCC(=O)N3CCCCC3)nnc12 | -6.0% | 24.5% | -5.6% | -17.9% | -0.9% | 8.7%[59 µM]
N#C/C(=C\c1cccc([N+](=O)[O-])c1)C(=O)NCc1ccc(Cl)cc1 | ? | 1.5% | ? | ? | ? | 50.1µM*
CCOc1ccc(NC(=S)NNc2ccnc3cc(Cl)ccc23)cc1 | ? | 11.2µM* | 20µM* | 22.4µM* | ? | 7.08µM*
SMILES | BAZ2B inh | HP1b chromo inh | Sfp PPTase inh | JMJD2A Tudor | PLK1 PBD block | G9a block
C[C@H](CCCC(C)(C)O)[C@H]1CC[C@H]2[C@@H]3CC=C4C[C@@H](O)CC[C@]4(C)[C@H]3CC[C@]12C | nt | nt | 13.2% | nt | nt | 5.1%[12.7 µM]
Cc1ccccc1OCC(O)CNCCOc1ccc(C(N)=O)cc1 (centres undefined) | nt | nt | 14.0% | nt | nt | -37.8%[2.33 µM]
CC1CC(C)CN(C(=O)COC(=O)CNC(=O)C23CC4CC(CC(C4)C2)C3)C1 (centres undefined) | 9.2% | 32.2% | nt | -8.3% | -0.3% | 15.0%
O=C(Cc1ccccc1)NCc1ccc2c(c1)OCO2 | -24.3% | 37.9% | 11.8% | -18.5% | -9.3% | ?
O=C(c1ccccc1)N1N=C(c2ccc(F)cc2)CC1c1ccc(F)cc1 (centres undefined) | nt | 22.0% | nt | -4.5% | -9.8% | nt
Cc1cc(C)cc(NC(=S)Nc2cccc3cnccc23)c1 | ? | ? | 25.1µM* | -30.6% | ? | 17.8µM*
COc1cccc(Nc2ncc3nc(CCc4ccccc4)c(=O)n(Cc4cccs4)c3n2)c1 | nt | nt | 35.2% | nt | nt | 7.8%[0.501 µM]
COc1ccc(OC)c(N2C(=O)[C@@H]3C(c4ccccc4Cl)=NO[C@@H]3C2=O)c1 | 31.6µM* | 17.8µM* | 4.7% | ? | 18.9µM* | 25.7%[2.33 µM]
CC(C)C[C@@H](CN)NC(=O)c1nc[nH]c1C(=O)N[C@@H](C)C(=O)CNC[C@H](C)NC(=O)c1nc[nH]c1C(=O)N[C@@H](Cc1ccccc1)C(=O)O | nt | 51.9% | nt | 79.4µM* | -8.5% | nt
Cn1cccc1CC(=O)N/N=C/c1cc([N+](=O)[O-])ccc1Cl | ? | -2.3% | 3.1% | -20.6% | -9.2% | 44.7µM*
COc1cc(C(=O)/C=C/c2cccnc2)ccc1O | -35.6% | -5.8% | -8.4% | -2.7% | 0.1% | -44.5%
Cn1c(=O)c2c(nc(N3CCOCC3)n2Cc2c(F)cccc2Cl)n(C)c1=O | -3.1% | 28.1% | 6.0% | -3.8% | -0.1% | 10.1%
COc1ccccc1C(=O)Nc1cc(Cl)ccc1O | -0.7% | 10.0% | -9.7% | -9.7% | 1.9% | 56.2µM*
CCOC(=O)c1cncc(C(=O)O)c1 | 11.5%[57.1 µM] | 46.7% | -4.5% | -24.2% | -3.8% | ?
CC1Cc2cc(/C(O)=C3/C(=O)C(=O)N(CCN4CCOCC4)C3c3ccc([N+](=O)[O-])cc3)ccc2O1 (centres undefined) | ? | 9.0% | -8.4% | ? | -1.0% | 79.4µM*
Cc1cc(S(=O)(=O)NCC(C)C)ccc1OCC(=O)NCc1ccccn1 | ? | 16.6% | -29.5% | 22.4µM* | -3.5% | ?
Cc1c(S(=O)(=O)N2CCc3ccccc3C2)c(=O)n(C)c(=O)n1C | 10.2% | 22.2% | 15.8% | 0.7% | -16.6% | 50.1µM*
CN(C)S(=O)(=O)c1cccc(NC(=S)Nc2ccc(Cl)cc2Cl)c1 | -25.0% | 9.8% | ? | -12.5% | ? | -50.9%[59 µM]
CCCCOc1ccc(/C=C/C(=O)NC2=Nc3ccccc3NC(C)=C2C(=O)OCC)cc1OC | -9.5% | 9.4% | 13.2% | -20.3% | 10.7% | -0.5%
Cc1cccc(NC(=S)NC(=O)c2ccc(Br)o2)c1C | ? | 5.2% | 6.6% | 2.0% | -3.2% | -9.7%[59 µM]
CCCc1ccc(C#N)c(SC2CC(=O)N(c3ccc(OC)cc3)C2=O)n1 (centres undefined) | -11.6% | 18.0% | 5.4% | -15.8% | -5.3% | ?
